Most compounds without a hit are left out; they make up all but 6% or so of the library.
D1 agonist – Allosteric Agonists of the Human D1 Dopamine Receptor: qHTS | actives 1% (n = 360,000) | HEK293 T-REx D1 cells, calcium flux, agonist mode | AID 504660, 2011 | activation, % at 2 µM; in the data active = activation above about 30%; note: 0% is about no effect
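Agonism was scored from calcium flux recorded over 180 s (1 read/s) after pintool compound addition, following a 10-cycle baseline. Cells were inducible force-coupled HEK293 TREx D1, plated overnight at 30 C and loaded with no-wash calcium dye.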
DRD3 antagonist – qHTS of D3 Dopamine Receptor Antagonist: qHTS. D3R cells, DiscoveRx beta-arrestin luminescence, antagonist mode; stronger effect = lower value. D(3) dopamine receptor (Homo sapiens), P35462. max response, negative = inhibition, %. actives 2.5% (n = 360,000); in the data active = max response below about -50%; inconclusive = no clear call, values can overlap the other calls; note: % is set by controls: 0 for no effect and ±100 for the full control effect
Target sequence (P35462 whole entry, looked up): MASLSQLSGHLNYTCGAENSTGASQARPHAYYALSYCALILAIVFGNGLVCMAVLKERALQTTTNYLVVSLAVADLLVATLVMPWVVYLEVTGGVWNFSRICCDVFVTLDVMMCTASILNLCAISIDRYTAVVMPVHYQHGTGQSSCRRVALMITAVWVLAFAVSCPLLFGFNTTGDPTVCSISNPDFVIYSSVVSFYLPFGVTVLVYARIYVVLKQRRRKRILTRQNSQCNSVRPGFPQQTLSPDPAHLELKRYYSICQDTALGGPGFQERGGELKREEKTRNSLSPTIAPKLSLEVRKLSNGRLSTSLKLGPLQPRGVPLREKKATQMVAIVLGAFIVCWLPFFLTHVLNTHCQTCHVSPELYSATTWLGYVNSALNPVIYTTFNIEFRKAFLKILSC
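Cells plated overnight at 1500 cells/well, then exposed to library compounds with dopamine controls for 90 minutes at 37 degrees C. DiscoveRx reagent added for 30–60 minutes at room temperature; luminescence read, quantitative HTS format.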
DRD3 agonist – qHTS of D3 Dopamine Receptor Agonist: qHTS. actives 0.58% (n = 410,000). D3R DiscoveRx beta-arrestin cells, luminescence, 90 min. max activation, %; in the data active = max activation above about 30%; note: 0% is about no effect
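Cells at 1500/well, incubated overnight, then treated with pinned compounds (dopamine as control) for 90 min at 37 degrees C. DiscoveRx reagent added for 30 - 60 minutes at room temperature; luminescence read.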
D1 PAM – Potentiators of Human D1 Dopamine Receptor: qHTS. HEK293 TREx D1 cells, calcium flux, dopamine EC20 potentiation. actives 0.036% (n = 360,000). AID 504651, 2011. potentiation, % at 10 µM. D(1A) dopamine receptor (Homo sapiens), P21728; in the data active = potentiation above about 30%; note: 0% is about no effect
D1 antagonist – Antagonist of Human D 1 Dopamine Receptor: qHTS | D(1A) dopamine receptor (Homo sapiens), P21728 | HEK293 TREx D1 cells, calcium flux, dopamine EC80; stronger effect = lower value | activity change, negative = inhibition, % at 10 µM | actives 3.2% (n = 360,000) | AID 504652, 2011; in the data active = activity change below about -30%; note: % is set by controls: 0 for no effect and ±100 for the full control effect
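Compound effects on dopamine-evoked calcium signalling were measured in tetracycline-induced HEK293 Trex D1 cells. Dopamine at EC80 followed a 180 s compound pre-read, and fluorescence was tracked kinetically for 180 s more.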
* marks the source's active call; other numbers are inactive results; ? = inconclusive; nt = not tested or not shown.

SMILES	D1 agonist	DRD3 antagonist	DRD3 agonist	D1 PAM	D1 antagonist
O=C(Nc1cccnc1)C1CCN(S(=O)(=O)c2cccs2)CC1	0.7	1.3	-1.0	-6.3	-32.3*
COc1nccnc1NS(=O)(=O)c1ccc(NC(=S)NC(=O)/C=C/c2ccccc2)cc1	0.4	-62.5*	-9.8	-8.4	3.3
O=C(Oc1ccc(NC2=C(Cl)C(=O)c3ccccc3C2=O)cc1)c1ccc([N+](=O)[O-])cc1	-0.5	-2.3	-1.9	-4.7	5.4
COc1ccc(C(CNC(=O)c2ccc(C)o2)N2CCOCC2)cc1 (centres undefined)	0.0	0.1	-6.5	0.9	1.1
O=C(Nc1ccc(C(=O)OCc2cc(=O)n3c4c(sc3n2)CCCC4)cc1)c1ccc(F)cc1	-1.3	nt	7.4	-0.5	-11.6
Cc1nc2c([nH]c3ccc(Br)cc32)s1	1.2	-101.0*	0.8	-3.3	-5.4
COc1cccc(-c2cnc(NCc3ccccc3Cl)n2C)c1	11.3	nt	-9.9	-4.2	14.8
Nc1c(Cl)cc(C2=NCCn3nc4cc(C(F)(F)F)ccc4c32)cc1Cl	5.8	9.0	18.5	-5.2	4.1
Cc1ccccc1CN1C(=O)c2ccccc2Sc2ccc(C(=O)NC3CCCC3)cc21	3.4	nt	1.5	-1.3	-8.5
CCCCCCCCCCCCCC[N+](C)(C)Cc1ccccc1	nt	nt	9.3	nt	nt
CCCCOc1ccc(C2c3c(oc4ccc(C)cc4c3=O)C(=O)N2CCCN(C)C)cc1OCC (centres undefined)	1.8	nt	-21.2	-1.9	-2.7
O=[N+]([O-])c1ccc(S(=O)(=O)NN=Cc2ccc(Cl)c(Cl)c2)cc1	nt	-51.4*	7.3	nt	nt
CCCOc1ccc(C(=O)c2nc3c(n2O)CCCC3)cc1	5.5	-9.0	1.6	-5.2	-31.5*
Cc1c(C(=O)NCCc2ccccc2)cccc1-n1cnc2cccnc21	-1.1	nt	7.3	-2.9	-32.0*
COc1ccccc1NC(=O)Cn1c(=O)n(-c2ccc(C)cc2)c(=O)c2ccc(C(=O)NCc3ccco3)cc21	4.8	nt	3.8	0.5	4.1
Clc1cnc(N/N=C/c2ccncc2)c(Cl)c1	2.8	11.2	-4.0	10.3	-2.1
Cc1cccc(C)c1NC(=O)CN1CCN(C/C=C/c2ccccc2)CC1	nt	?	-1.5	nt	nt
COC(=O)[C@H](C(C)C)N(Cc1ccccc1)S(=O)(=O)CCN1CCN(c2ccccc2)CC1	nt	?	-33.2	nt	nt
COc1ccc(CNc2nc3ccccc3n2CCN2CCCCC2)cc1	4.6	-64.5*	-19.7	-3.5	nt
CCOC(=O)c1cc(C#N)c(N2CCN(C)CC2)nc1-c1ccccc1	-0.6	-69.4*	-22.8	-1.8	9.9
Cc1ccc2c(=O)cc(C(=O)Nc3sc4c(c3C(N)=O)CCCC4)oc2c1	3.5	nt	-8.6	-0.8	0.9
CCOC(=O)C1(CCOc2ccccc2)CCN(Cc2ccccc2O)CC1	nt	0.4	-13.9	nt	nt
COc1ccc2occ(C(C)=O)c2c1	4.0	-6.7	-1.9	2.9	-5.7
COc1ccc(CNCCC(c2ccc(C)cc2)c2ccco2)cc1 (centres undefined)	92.1*	nt	-18.3	-1.9	-7.0
N#Cc1cc(C(=O)c2cc(F)ccc2O)cn(Cc2ccccc2)c1=O	20.6	3.3	0.4	-12.6	-32.7*
SMILES	D1 agonist	DRD3 antagonist	DRD3 agonist	D1 PAM	D1 antagonist
CCc1ccc(OCCCC(=O)Nc2nccs2)cc1	7.7	11.1	0.4	-1.4	-30.2*
Cc1ccc(Nc2nc3ccccc3c3nncn23)cc1C	2.6	nt	-15.9	2.8	1.7
COc1ccccc1OCc1cc(C(=O)N2CCCC(OCc3cccnc3)C2)no1 (centres undefined)	4.6	-14.9	-5.6	-2.1	-36.3*
COC(=O)CN1C(c2ccccc2)=Nc2ccc(Cl)cc2C1c1ccccc1 (centres undefined)	2.0	-56.2*	-4.7	-4.5	-3.5
CCOC(=O)c1sc(NS(=O)(=O)c2ccc(F)cc2)nc1C	3.2	15.0	3.7	-4.8	0.4
CC(C)C(NS(=O)(=O)c1ccccc1F)C(=O)N1CCc2ccccc2C1 (centres undefined)	0.2	7.6	1.1	-8.6	-37.0*
COc1ccc(-c2noc(C3CC(=O)N(c4ccc5c(c4)OCCO5)C3)n2)c(OC)c1 (centres undefined)	4.9	nt	-1.6	1.8	2.4
Cc1cccc(N=C2NC(=O)/C(=C/c3cccn3C)S2)c1	1.6	-25.7	-10.8	1.6	-0.1
CCn1c2ccccc2c2cc(NC(=O)c3cc(C)on3)ccc21	0.3	-14.0	-2.5	-15.3	-45.1*
CC1=C(C(=O)Nc2ccccc2Br)C2(CCC(C)CC2)OC1=O (centres undefined)	0.8	nt	7.9	-3.1	4.0
Cc1ccc(S(=O)(=O)N2CCOCC2)cc1C(=O)NC1CCN(Cc2ccccc2)CC1	nt	6.9	-17.7	nt	nt
CC(=O)Nc1nc(-c2ccccc2)nc(-c2ccccc2OC(C)=O)n1	0.5	2.7	3.0	-2.0	-0.8
O=C(NCCc1ccc(F)cc1)Nc1ccc([N+](=O)[O-])cc1	13.3	-21.2	-11.5	-17.2	-48.7*
COc1ccc(-c2noc(CCCC(=O)NC3CCCCC3)n2)cc1	5.9	1.2	4.6	-14.1	-37.3*
Cc1ccc(S(=O)(=O)c2cc3ccccc3oc2=O)cc1	2.0	17.6	1.6	-7.2	-3.6
Cc1ccc(-c2nc(SCCOc3ccccc3C)n3[nH]c(=O)cc3n2)cc1	2.2	nt	-10.8	-5.5	7.5
O=C(NCCc1ccc(Cl)cc1)c1cccn1-c1nnc(N2CCCC2)s1	0.7	nt	7.1	-5.0	-14.4
O=[N+]([O-])c1ccc(NC(=S)NCCc2ccc(F)cc2)cc1	16.9	-19.0	-6.4	-13.1	-25.5
Cc1ccc(Cl)cc1NC(=O)CCc1c(C)nc2c3cccnc3nn2c1C	-0.7	nt	-9.8	1.1	-1.5
CC(=O)c1ccc(C(=O)N2CCc3c([nH]c4ccccc34)C2c2cccc(C)n2)s1 (centres undefined)	0.1	-56.5*	-33.2	-7.2	-3.3
CC(C)OCCCN1C(=O)c2[nH]nc(-c3ccccc3O)c2C1c1ccccc1F (centres undefined)	2.6	nt	9.7	2.5	7.4
Cc1cccc(-c2nnc(NC(=O)c3cccs3)s2)c1	1.1	?	-2.0	0.3	-41.2*
COc1cccc(-c2nc(CSCC(=O)NCCc3ccc(Cl)cc3)c(C)o2)c1	48.0*	nt	0.9	3.5	-35.9*
O=C(CNC(=O)c1cccs1)c1ccc(Cl)cc1	5.9	-9.8	2.2	-3.4	-15.4
O=C(Nc1ccc(N2CCN(C(=O)c3ccco3)CC2)c(Cl)c1)c1cc2ccccc2o1	4.5	-1.0	35.5*	-1.4	-15.8
CC(=O)CSc1nc(N(C)C)nc(N(C)C)n1	-2.0	-24.1	-17.3	-4.5	nt

Screening results from PubChem BioAssay.
